Compounds with a hit are over-represented: about 6.6% of the library has one in this group of screens.
KB-V1 cytotox = qHTS assay for MDR1-selective chemotherapeutics: Primary screen using the drug-selected MDR subline cells KB-V1. KB-V1 MDR cells viability, CellTiter-Glo, 72 h. Potency, µM (series often up to 46.1 µM), hits mostly cytotoxic. 400,000 compounds, 3.4% hits; further: on the % scale 0 is the no-effect control and ±100 the full control effect; nearly all actives have a fitted effect of over 60% in size
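Cells of the MDR subline KB-V1 are plated, dosed with compound at multiple concentrations, and incubated 72 h at 37 degrees C; CellTiter-Glo is then added and luminescence read after 10 min.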
RGS4 inhibitor = Inhibitors of Regulator of G Protein Signaling (RGS) 4: qHTS; 390,000 compounds, 0.039% hits; Transcreener GDP fluorescence polarization, RGS4-accelerated GTP hydrolysis; Potency, µM (titrated, usually from 114 µM), for inactives: at the highest dose activity change, negative = inhibition, usual class: inhibitors; Regulator of G-protein signaling 4 (Homo sapiens), P49798; further: on the % scale 0 is the no-effect control and ±100 the full control effect; nearly all actives have a fitted effect of over 75% in size
Target sequence (P49798 whole entry, looked up): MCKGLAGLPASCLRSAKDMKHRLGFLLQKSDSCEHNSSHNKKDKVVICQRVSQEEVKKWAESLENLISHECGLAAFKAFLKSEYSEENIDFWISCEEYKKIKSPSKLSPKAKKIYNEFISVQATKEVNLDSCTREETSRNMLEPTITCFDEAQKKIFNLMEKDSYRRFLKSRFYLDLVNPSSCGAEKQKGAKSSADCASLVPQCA
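MLSMR compounds (23 nl, pin-transferred) preincubated 10 min at room temperature with a 500nM (2x) first reagent, then RGS4 at 900nM (2x) plus Transcreener GDP mix added; fluorescence polarization (620/688 nm) read before and after 90 min at 30 °C.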
TSG101-PTAP inh = qHTS Assay for Iinhibitors of HIV-1 Budding by Blocking the Interaction of PTAP/TSG101 | Tumor susceptibility gene 101 protein (Homo sapiens), Q99816 | Fluorescence polarization, FITC-PTAP peptide / Tsg101 binding | Potency, µM (top dose mostly 115 µM), for inactives: at the highest dose activity change, negative = inhibition, most hits filed as inhibitors | AID 493005, 2010 | 340,000 tested, under 10 active; active means well fitted inhibition curve with a large enough effect in the main read-out, with a control signal flat, not every such curve was filed as active; inconclusive means small, poorly fitted or top-dose-only effect, or effect the other way, or a change in a side signal; inactive means no such curve, though single readings can be large or run the other way; further: % of control where 0% means no effect
Target sequence (Q99816 whole entry, looked up): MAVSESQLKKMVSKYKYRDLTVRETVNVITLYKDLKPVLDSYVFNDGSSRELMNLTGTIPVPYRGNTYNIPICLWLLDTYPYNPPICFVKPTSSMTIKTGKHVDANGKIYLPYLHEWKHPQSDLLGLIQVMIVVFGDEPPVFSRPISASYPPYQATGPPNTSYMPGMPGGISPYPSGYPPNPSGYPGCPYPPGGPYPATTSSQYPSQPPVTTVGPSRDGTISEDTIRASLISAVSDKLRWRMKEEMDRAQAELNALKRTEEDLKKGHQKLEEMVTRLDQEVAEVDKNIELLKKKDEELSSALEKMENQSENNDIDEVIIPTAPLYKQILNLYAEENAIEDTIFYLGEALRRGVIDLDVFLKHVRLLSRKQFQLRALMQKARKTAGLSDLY
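FP read-out: FITC-PTAP peptide, 50 nM final, binding Tsg101 binding domain, 10 uM final; 20 min, r.t.; 10 mM HEPES pH 7.5, 0.15 M NaCl, 0.01% Tween 20, 3 mM EDTA, 0.1 mM TCEP.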
MCF10A rerep = A quantitative high throughput screen for small molecules that induce DNA re-replication in MCF 10a normal breast cells. Potency, µM (highest dose often 46.1 µM), for inactives: at the top dose activity, positive = re-replication, most hits filed as activators. AID 624296, 2012. 350,000 compounds, 2.9% hits. MCF 10A DNA re-replication, Hoechst nuclear intensity, 48 h; further: % of control where 0% means no effect; nearly all actives have a fitted effect of over 50% in size
SW480 rerep = A quantitative high throughput screen for small molecules that induce DNA re-replication in SW480 colon adenocarcinoma cells | 340,000 compounds, 1.8% hits | AID 624297, 2012 | SW480 DNA re-replication, Hoechst DNA content imaging, 48 h | Potency, µM (doses to about 46.1 µM), inactives show top-dose re-replication activation, actives largely listed as activators; further: % of control where 0% means no effect; nearly all actives have a fitted effect of over 55% in size
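Per well, 250 cells were exposed to pinned compound for 48 hr. Nuclear DNA was visualised with Hoechst (40 min, 37 C) and total object intensity recorded by fluorescence scanning.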
KB-3-1 tox = qHTS assay for MDR1-selective chemotherapeutics: Primary screen using the parental adenocarcinoma cell KB-3-1; KB-3-1 viability, CellTiter-Glo ATP luminescence, 72 h; Potency, µM (doses to about 46.1 µM), actives largely listed as cytotoxic; 400,000 compounds, 1.4% hits; further: on the % scale 0 is the no-effect control and ±100 the full control effect; nearly all actives have a fitted effect of over 60% in size
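Cytotoxicity in the drug-sensitive parental line KB-3-1 was scored as loss of CellTiter-Glo luminescence following 72 h incubation with compound. Values come from curve fitting of normalized concentration-response data.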
The depositor's hits bear a star; ! = a repeat was not active. Unless noted, the call rests on the fitted dose curve; in most records, active means well fitted curve in the direction sought with a large enough effect; inconclusive means small, poorly fitted or top-dose-only effect, or another doubt; inactive means no such curve, though single readings can be large; an effect the other way counts as inactive or inconclusive. Potency means the concentration at half of the fitted maximal effect.

`O=C(Cn1nc2ccccc2n1)N/N=C/c1cc(Cl)cc([N+](=O)[O-])c1O` gave KB-V1 cytotox inactive, RGS4 inhibitor 10.7%, TSG101-PTAP inh -19.3%, MCF10A rerep inconclusive, SW480 rerep 11.6µM* and KB-3-1 tox inconclusive.
`CCc1ccc(CNC(=O)CN2C(=O)CCn3nc(-c4cn(C)c5ccccc45)cc32)cc1` gave KB-V1 cytotox inactive, RGS4 inhibitor inconclusive and KB-3-1 tox inactive.
`COc1cccc(NC(=O)Nc2cc(Cl)ccc2C)c1` gave KB-V1 cytotox inconclusive, RGS4 inhibitor -15.4%, TSG101-PTAP inh -2.3%, MCF10A rerep -10.5%, SW480 rerep -6.3% and KB-3-1 tox inactive.
For Cc1ccsc1/C=C/c1ccc2cccc(O)c2n1 the results were KB-V1 cytotox 13µM*, RGS4 inhibitor -22.2%, TSG101-PTAP inh 2.1%, MCF10A rerep inconclusive, SW480 rerep inconclusive and KB-3-1 tox inconclusive.
Screening COC(=O)[C@@]1(Cc2ccc(OC)cc2)[C@H]2c3cc(C(=O)N4CCCC4)n(CCc4ccc(OC)c(Br)c4)c3C[C@H]2CN1C(=O)c1ccccc1 returned KB-V1 cytotox 18.4µM* and KB-3-1 tox inconclusive.
For Cc1ccc(NC2=CC(=O)CC(C)(C)C2)cc1C the results were KB-V1 cytotox 16.4µM*, RGS4 inhibitor 32.2%, TSG101-PTAP inh -0.7%, MCF10A rerep 2.4%, SW480 rerep -0.3% and KB-3-1 tox inactive.
For COc1ccc(-c2cc(-c3ccccc3)nc(N)n2)c(O)c1 the results were KB-V1 cytotox 20.6µM*, RGS4 inhibitor 0.3%, TSG101-PTAP inh -4.3%, MCF10A rerep 13.9%, SW480 rerep 2.7% and KB-3-1 tox inconclusive.
Screening Cc1cc(O)ccc1Nc1nc2ccccc2nc1Nc1ccc(O)cc1C returned KB-V1 cytotox inactive, RGS4 inhibitor -7.9%, TSG101-PTAP inh -0.9%, MCF10A rerep 18.4µM*, SW480 rerep inconclusive and KB-3-1 tox inactive.
`NS(=O)(=O)c1ccc(N/N=C/c2cn(-c3ccccc3)nc2-c2cccs2)c([N+](=O)[O-])c1` gave KB-V1 cytotox inactive, RGS4 inhibitor 9.5%, TSG101-PTAP inh 0.3%, MCF10A rerep 5.5%, SW480 rerep 0.7% and KB-3-1 tox inconclusive.
O=C(c1ccc(F)cc1)c1cn(Cc2ccccc2)c2cc3c(cc2c1=O)OCO3 was read as KB-V1 cytotox inactive, RGS4 inhibitor -6.3% and KB-3-1 tox inactive.
COc1ccc(C2(O)CCN(Cc3nnnn3Cc3ccc(C)cc3)CC2)cc1 was read as KB-V1 cytotox inactive, RGS4 inhibitor 10.3%, TSG101-PTAP inh -4.6%, MCF10A rerep 20.6µM*, SW480 rerep inconclusive and KB-3-1 tox inactive.
For CCOC(=O)c1[nH]c2ccccc2c1NC(=O)c1ccc(OC(C)C)cc1 the results were KB-V1 cytotox inactive, RGS4 inhibitor 2.1% and KB-3-1 tox inactive.
CCOC(=O)CNC(=O)C12CC3CC(CC(C3)C1)C2 was read as KB-V1 cytotox inactive, RGS4 inhibitor 7.7%, TSG101-PTAP inh 0.0%, MCF10A rerep 0.6%, SW480 rerep -6.6% and KB-3-1 tox inactive.
Screening CCC1(C)Cc2c(sc3[nH]c(=O)[nH]c(=O)c23)CS1 (stereo unspecified) returned KB-V1 cytotox 11.6µM*, RGS4 inhibitor -42.6%, TSG101-PTAP inh -11.6%, MCF10A rerep 1.2%, SW480 rerep -5.6% and KB-3-1 tox inactive.
Screening OCC[N+]1(CCc2ccccc2)CCOCC1 returned KB-V1 cytotox inactive and KB-3-1 tox inactive.
For CCCN1CCC(=O)N(C(CSc2ccc(Br)cc2)c2ccccc2)CC1 (stereo unspecified) the results were RGS4 inhibitor -23.5%.
Screening COc1ccc(-c2csc(NC(CO)c3nc4ccccc4n3Cc3ccc(C)cc3)n2)cc1 (stereo unspecified) returned KB-V1 cytotox inactive, RGS4 inhibitor -20.2%, TSG101-PTAP inh 0.1%, MCF10A rerep inconclusive, SW480 rerep inconclusive and KB-3-1 tox inconclusive.
CCn1c(C(=O)N2CCCC(C(=O)N3CCN(c4ccccc4)CC3)C2)cc2sccc21 (stereo unspecified) was read as KB-V1 cytotox inactive, RGS4 inhibitor 14.8% and KB-3-1 tox inactive.
COc1ccc(NC(=O)C23CC4CC(C2)CC(n2cnc(Br)n2)(C4)C3)cc1Cl was read as KB-V1 cytotox 9.2µM*, RGS4 inhibitor 0.7%, TSG101-PTAP inh -2.3%, MCF10A rerep 7.1%, SW480 rerep -1.6% and KB-3-1 tox inactive.
For CCc1ccc(C(=O)Nc2ccc(OC)c(S(=O)(=O)N3CCCCC3)c2)cc1 the results were KB-V1 cytotox inactive, RGS4 inhibitor -28.3%, TSG101-PTAP inh -6.3%, MCF10A rerep 8.5%, SW480 rerep -26.1% and KB-3-1 tox inconclusive.
For CC(=O)c1cc(NC(=O)c2ccc([N+](=O)[O-])cc2)c(=O)oc1C the results were KB-V1 cytotox inactive, RGS4 inhibitor -47.0%, TSG101-PTAP inh -3.5%, MCF10A rerep 16.4µM*, SW480 rerep 25.4% and KB-3-1 tox inactive.
`CCCCOc1ccc(C(=O)CCN2CCCCC2)cc1` gave KB-V1 cytotox inactive, RGS4 inhibitor inconclusive, TSG101-PTAP inh -1.8%, MCF10A rerep 16.4µM*, SW480 rerep 10.3µM*! and KB-3-1 tox inactive.
`COc1cc(C(=O)O/N=C2/C=CC(=O)C(C)=C2C)cc(OC)c1OC` gave KB-V1 cytotox inconclusive, RGS4 inhibitor -16.2%, TSG101-PTAP inh -3.2%, MCF10A rerep 23.1µM*, SW480 rerep 16.4µM* and KB-3-1 tox inconclusive.
Screening CCn1cc(C(=O)N[C@@H](CC(C)C)C(=O)NCCCn2ccnc2)c(=O)c2cc3c(cc21)OCO3 returned KB-V1 cytotox inactive, RGS4 inhibitor 15.7%, TSG101-PTAP inh 0.7%, MCF10A rerep 1.1%, SW480 rerep 13µM* and KB-3-1 tox inactive.

Screens: PubChem BioAssay, National Center for Advancing Translational Sciences (NCATS)
